Only a selection was taken, and hits are over-represented in it overall.
Eya2 inh: Eya2 (human) phosphatase inhibition. O00167. recombinant Eya2, OMFP fluorescence dephosphorylation (OMFP is methylfluorescein phosphate). Potency, µM (series often up to 76.9 µM), actives largely listed as inhibitors. hit rate 0.006% among 330,000. AID 488837
Target sequence (O00167 whole entry, looked up): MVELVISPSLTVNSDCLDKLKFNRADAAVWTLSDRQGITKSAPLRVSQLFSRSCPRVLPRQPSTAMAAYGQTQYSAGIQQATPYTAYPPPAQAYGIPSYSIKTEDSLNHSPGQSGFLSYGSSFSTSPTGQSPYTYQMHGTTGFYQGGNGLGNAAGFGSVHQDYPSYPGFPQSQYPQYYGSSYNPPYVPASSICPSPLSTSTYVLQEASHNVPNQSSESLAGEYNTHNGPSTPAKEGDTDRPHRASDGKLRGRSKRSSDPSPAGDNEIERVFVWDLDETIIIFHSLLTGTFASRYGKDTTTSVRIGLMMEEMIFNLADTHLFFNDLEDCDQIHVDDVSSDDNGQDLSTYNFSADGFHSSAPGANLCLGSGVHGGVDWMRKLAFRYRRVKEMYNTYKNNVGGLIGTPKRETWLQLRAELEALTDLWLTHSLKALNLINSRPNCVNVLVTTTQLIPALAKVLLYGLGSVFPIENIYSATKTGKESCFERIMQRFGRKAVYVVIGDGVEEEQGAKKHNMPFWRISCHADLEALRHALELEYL
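Eya2 protein (added as 0.2 uM solution) was preincubated with compound for 10 min at ambient temperature in 50 mM HEPES pH 7.5, 50 mM NaCl, 5 uM MgCl2, 0.05% BSA, 1 mM DTT. OMFP (added at 50 uM) then reacted 10 min; fluorescence read at 485/525 nm.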
GALK inh: galactokinase (human) inhibition. Purified GALK, Kinase-Glo residual ATP luminescence. Potency, µM (titrated, usually from 57.5 µM), usual class: inhibitors. hit rate 0.007% among 270,000
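5 nM enzyme, 35 uM ATP, 100 uM galactose, 20 mM HEPES pH8.0, 5 mM MgCl2; 1 h RT; residual ATP by Kinase-Glo Plus luminescence, qHTS format.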
USP2a inh: blocks human ubiquitin-specific protease USP2a; Potency, µM (series often up to 38.3 µM), hits mostly inhibitors; hit rate 0.01% among 330,000; O75604; USP2 core, Ub-CHOP2 coupled fluorogenic reporter, 485/531
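Deubiquitinase activity read as fluorescence (485/531 nm) after Ub-CHOP2 cleavage activates the enterokinase reporter on its substrate; USP2 core 10nM, Ub-CHOP2 and substrate 25nM each, 30min compound preincubation then 60min RT; data normalized to NEM, curves fitted.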
ClpP mod: qHTS Assay for Activators of ClpP; purified B. subtilis ClpP, FRET peptide cleavage, 20 min; Potency, µM (doses to about 57.5 µM); hit rate 1.9% among 340,000; AID 651965, 2013; active = well fitted falling curve with a large enough effect; inconclusive = small, poorly fitted or top-dose-only effect; inactive = no such curve, though single readings can be large or run the other way; note: the source files actives as falling curves though it sought activators and does not explain the sign; nearly all actives have a fitted effect of over 65% in size
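ClpP 10 microg/mL final, pH 8 Tris/KCl buffer with BSA, glycerol, Tween-20; compound pinned in; FRET-FV substrate; RT 20 min; Ex320/Em430; ΔFRET vs ADEP 5.8 microM, DMSO, no enzyme.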
ClpP inh valid: inhibits B. subtilis ClpP protease, hit validation; shares compounds with ClpP mod; purified B. subtilis ClpP, FRET-FV substrate cleavage, 20 min; Potency, µM (titrated, usually from 57.5 µM), usual class: inhibitors; hit rate 40% among 470; note: nearly all actives have a fitted effect of over 70% in size
Each line names hits and unclear results; the compound was inactive in the other large screens (follow-up assays come after a bar, where shown). Unless noted, calls come from the whole dose curve; as a rule, active = well fitted curve in the direction sought with a large enough effect; inconclusive = small, poorly fitted or top-dose-only effect, or another doubt; inactive = no such curve, though single readings can be large; an effect the other way counts as inactive or inconclusive.

COc1ccc(-c2ccnc(-c3ccc(OCCCF)cc3)n2)cc1	ClpP mod 7.94µM | ClpP inh valid inactive
CCNC(=S)N1CCN(Cc2ccccc2)CC1	none
CS(=O)(=O)N1CCN(C(=O)c2cc(-c3ccccc3)nc3ccccc23)CC1	none
CCN(CC)C(=O)Cn1cc(C(=O)C(=O)NCc2cccs2)c2ccccc21	none
COc1ccc2nc(NC(=O)c3ccc(-n4nc(C)cc4C)cc3)sc2c1	none | ClpP inh valid 27.3µM
Cc1ccc(CN(Cc2cc3cccc(C)c3[nH]c2=O)C(=S)NCCCN(C)C)cc1	ClpP mod 22.4µM
FCCCOc1ccc(-c2nccc(-c3ccc(Cl)cc3)n2)cc1	none
COc1ccc(-c2cc(C(=O)Nc3c(Cl)cc(Cl)cc3Cl)c3ccccc3n2)cc1OC	none | ClpP inh valid 21.7µM
CCOc1cc(-c2nnc(-c3ccco3)o2)cc(OCC)c1OCC	ClpP mod 22µM
CCc1cccc(NC(=O)NC2CCCCC2)c1	none
CC1(C)Cc2nc3oc4c(NCc5ccccc5)ncnc4c3cc2CO1	ClpP mod 2.82µM | ClpP inh valid 9.68µM
O=C1CC(Sc2ccc(Cl)cc2)C(=O)N1Cc1ccncc1 (stereo not given)	none (no result: GALK inh)
O=C(N/N=C/c1cccnc1)c1cc(-c2cccs2)nc2ccccc12	ClpP mod 25µM
Cc1ccc(-c2nc3cc(C(C)C)ccc3o2)cc1NC(=O)c1cc2ccccc2o1	ClpP mod inconclusive (no result: Eya2 inh, GALK inh, USP2a inh) | ClpP inh valid 30.6µM
Cc1cccc(C(=O)Nc2ccc(N3CCC(N4CCCCC4)CC3)c(C(=O)O)c2)c1	none (no result: Eya2 inh, GALK inh, USP2a inh)
COC(=O)CCC(=O)NC(=S)Nc1sc(C)c(C)c1C(N)=O	none
O=C(NC1CCCCC1)c1cccc2c1C(=O)c1ccc(-c3ccc(OC(F)(F)F)cc3)cc1S2(=O)=O	none (no result: GALK inh)
CN1CCN(c2nnc(-c3ccccc3)c(-c3ccccc3)n2)CC1	none (no result: ClpP mod)
Nc1c(C(=O)NCCN2CCOCC2)c2nc3ccccc3nc2n1-c1cccc(F)c1	ClpP mod 10µM | ClpP inh valid 21.7µM
Cc1c(NC(=O)c2cc3c(=O)n4ccccc4nc3s2)c(=O)n(-c2ccccc2)n1C	none
O=C(O)c1ccc(CSc2nnc(-c3ccccc3Br)o2)cc1	none
COc1ccc(C(=O)Nc2ccccc2-c2nnn(CC(=O)NCc3ccco3)n2)cc1	none | ClpP inh valid inconclusive
CCCC(=O)Nc1ccc(-c2cn3cccnc3n2)cc1	Eya2 inh inconclusive (no result: ClpP mod)
CCc1cccc(C)c1NC(=O)Cn1c(=O)n(-c2cccc(C)c2)c(=O)c2c1c1cc(C)ccc1n2C	none (no result: Eya2 inh, GALK inh, USP2a inh)
COc1ccc(-c2nc(CSCC(=O)NCc3ccccc3Cl)c(C)o2)cc1OC	ClpP mod 20µM (no result: Eya2 inh, GALK inh, USP2a inh)
CC(C)(C)OC(=O)N1CCC(NC(=O)c2nc[nH]c2C(=O)NCc2ccccc2)CC1	none (no result: GALK inh)
Cc1cccn2c(=O)c3cc(C(=O)O)n(C)c3nc12	ClpP mod 32µM
Clc1ccc2nc(-c3ccncc3)cc(-c3ccccc3)c2c1	none
Cc1ccc(CCNC(=O)CN(c2ccc(C)cc2)S(=O)(=O)N(C)C)cc1	none (no result: Eya2 inh, GALK inh, USP2a inh)
O=C(O)c1ccc(CSc2nnc(-c3ccc(Cl)cc3)o2)cc1	none
CCN1CCN(CCCNC(=O)Cn2nc(C)n3c(cc4cc(C)ccc43)c2=O)CC1	ClpP mod inconclusive (no result: Eya2 inh, GALK inh, USP2a inh) | ClpP inh valid inconclusive
Cc1nn(Cc2cccc(C(=O)Nc3ccn(Cc4ccccc4F)n3)c2)c(C)c1[N+](=O)[O-]	none
COc1cc2[nH]c(=O)n(CCCC(=O)NCc3ccccc3)c(=O)c2cc1OC	none (no result: Eya2 inh, GALK inh, USP2a inh)
COCCCNC(=O)c1c(N)n(-c2cccc(S(N)(=O)=O)c2)c2nc3ccccc3nc12	ClpP mod 8.91µM | ClpP inh valid inconclusive
Cc1cc2ncn(C(=O)c3cc(-c4ccccc4)nc4ccccc34)c2cc1C	ClpP mod 14µM
O=S(=O)(c1ccc2c(c1)CCCC2)N1CCN(c2nc(-c3cccs3)nc3ccccc23)CC1	ClpP mod 8.91µM (no result: Eya2 inh, GALK inh, USP2a inh) | ClpP inh valid 24.3µM
O=S(=O)(c1ccc2c(Cl)cccc2c1)N1CCN(c2nc(-c3cccs3)nc3ccccc23)CC1	ClpP mod 4.47µM (no result: Eya2 inh, GALK inh, USP2a inh) | ClpP inh valid 21.7µM
Cc1[nH]n(C(N)=S)c(=O)c1N=Nc1ccccc1C(F)(F)F	none
N#Cc1nc(-c2ccccc2F)oc1N1CCCCC1	none
CCCn1cc(CN2CCC(n3nccc3NC(=O)c3ccccc3)CC2)c(C)n1	ClpP mod 3.16µM | ClpP inh valid inactive

Compound activity: PubChem, National Center for Advancing Translational Sciences (NCATS)
